# Data reported in PubChem BioAssay.
# Activity calls are given as the source filed them.
# Legend:
# [1] = E. coli DRC41 culture turbidity changes, primary screen, E. coli filamentation inducer project, strain DRC41, OD650, 48 h (AID 1152);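 also: E. coli MC1000 strain DRC41 lacking acrAB efflux pump and sulA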; conditions: E. coli DRC41 (acrAB sulA), higher = more signal, called active from +8 up or from −8 down
# [2] = small-molecule binders of probe aLefty1, primary screen, biochemical, small-molecule microarray, 635/667 nm fluorescence (AID 1153); conditions: higher = more signal;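 also: score merges spot fluorescence with signal-to-noise ratio from the scanned slide images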
# [3] = PSAC antagonists in infected red cells, primary screen, cell-based, P. falciparum Indochina, OD700, 1 h (AID 1154); conditions: P. falciparum Indochina infected RBC osmotic lysis, higher = more signal, called active from +8 up or from −8 down
# [4] = PSAC antagonists in infected red cells, primary screen, cell-based, P. falciparum Indochina, OD700, 2 h (AID 1155);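 also: lysis reports solute entry through the parasite surface anion channel PSAC; channel blockers reduce lysis of infected cells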; conditions: P. falciparum Indochina infected erythrocytes, osmotic lysis OD700; higher = more signal, called active from +8 up or from −8 down
# [5] = osmotic lysis modulators in infected erythrocytes, primary screen, PSAC antagonist project, cell-based, P. falciparum Indochina, OD700, 3 h (AID 1156); conditions: higher = more signal, called active from +8 up or from −8 down
# [6] = PSAC antagonists in infected red cells, primary screen, cell-based, P. falciparum Indochina, OD700, 18 h (AID 1157); conditions: P. falciparum Indochina infected erythrocytes, osmotic lysis OD700, 18 h; higher = more signal, called active from +8 up or from −8 down
# [7] = modulators of S6 phosphorylation in cells, primary screen, cell-based, A549, cytoblot, luminescence, serum-stimulated (AID 1158); conditions: A549 phospho-S6 cytoblot, 5 h, higher = more signal;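 also: serum-stimulated A549 lung adenocarcinoma cells; signal is phosphorylated S6 detected by cytoblot immunostaining with HRP secondary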
# [8] = target: NADPH oxidase 2 (Homo sapiens) (UniProt P04839); assay: NOX2-dependent H2O2 signal modulators, primary screen, NOX inhibitor project, cell-based, HEK293-NOX2, PMA-stimulated, Amplex Red fluorescence (AID 1159); conditions: 45 min, higher = more signal, called active from +8 up or from −8 down; also: test concentration not given here
# Chain of NADPH oxidase 2 (Homo sapiens) (P04839 whole entry, looked up): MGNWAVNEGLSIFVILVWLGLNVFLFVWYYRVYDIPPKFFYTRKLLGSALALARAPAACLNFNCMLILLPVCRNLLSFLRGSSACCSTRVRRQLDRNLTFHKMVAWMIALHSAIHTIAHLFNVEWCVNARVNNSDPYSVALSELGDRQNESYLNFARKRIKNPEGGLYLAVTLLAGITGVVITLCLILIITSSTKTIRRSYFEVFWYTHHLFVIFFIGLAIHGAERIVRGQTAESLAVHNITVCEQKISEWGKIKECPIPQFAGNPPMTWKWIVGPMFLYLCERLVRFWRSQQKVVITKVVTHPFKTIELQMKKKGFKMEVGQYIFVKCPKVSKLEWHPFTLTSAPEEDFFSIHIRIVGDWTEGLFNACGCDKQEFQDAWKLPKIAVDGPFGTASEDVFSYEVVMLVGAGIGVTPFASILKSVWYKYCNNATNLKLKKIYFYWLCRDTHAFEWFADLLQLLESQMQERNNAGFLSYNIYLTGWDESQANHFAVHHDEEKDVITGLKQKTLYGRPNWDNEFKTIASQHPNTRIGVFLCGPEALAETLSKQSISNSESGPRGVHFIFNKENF
# [9] = target: NADPH oxidase 4 (Homo sapiens) (UniProt Q9NPH5); assay: NOX4-dependent H2O2 signal modulators, primary screen, NOX inhibitor project, cell-based, HEK293-NOX4, tetracycline-induced, Amplex Red fluorescence (AID 1160); conditions: 45 min, higher = more signal, called active from +8 up or from −8 down
# Chain of NADPH oxidase 4 (Homo sapiens) (Q9NPH5 whole entry, looked up): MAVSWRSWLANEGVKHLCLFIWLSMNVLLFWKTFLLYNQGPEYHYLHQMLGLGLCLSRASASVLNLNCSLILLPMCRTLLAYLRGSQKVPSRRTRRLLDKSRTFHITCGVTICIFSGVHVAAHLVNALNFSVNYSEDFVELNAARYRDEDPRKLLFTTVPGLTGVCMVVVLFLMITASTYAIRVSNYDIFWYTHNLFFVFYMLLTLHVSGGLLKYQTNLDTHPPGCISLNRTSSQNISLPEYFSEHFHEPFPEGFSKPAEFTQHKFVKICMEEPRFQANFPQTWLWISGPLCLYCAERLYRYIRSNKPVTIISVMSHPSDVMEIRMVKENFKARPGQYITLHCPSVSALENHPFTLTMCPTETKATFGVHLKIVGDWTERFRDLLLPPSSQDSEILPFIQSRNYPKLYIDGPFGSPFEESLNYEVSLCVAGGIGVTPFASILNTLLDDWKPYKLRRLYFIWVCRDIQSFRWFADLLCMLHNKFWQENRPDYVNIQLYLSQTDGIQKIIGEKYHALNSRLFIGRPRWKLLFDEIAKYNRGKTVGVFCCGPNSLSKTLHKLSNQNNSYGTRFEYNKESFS
# [10] = target: NADPH oxidase 5 (Homo sapiens) (UniProt Q96PH1); assay: NOX5-dependent H2O2 signal modulators, primary screen, NOX inhibitor project, cell-based, HEK293-NOX5, Amplex Red fluorescence (AID 1161); conditions: HEK293-NOX5, ionomycin, 45 min, higher = more signal
# Chain of NADPH oxidase 5 (Homo sapiens) (Q96PH1 whole entry, looked up): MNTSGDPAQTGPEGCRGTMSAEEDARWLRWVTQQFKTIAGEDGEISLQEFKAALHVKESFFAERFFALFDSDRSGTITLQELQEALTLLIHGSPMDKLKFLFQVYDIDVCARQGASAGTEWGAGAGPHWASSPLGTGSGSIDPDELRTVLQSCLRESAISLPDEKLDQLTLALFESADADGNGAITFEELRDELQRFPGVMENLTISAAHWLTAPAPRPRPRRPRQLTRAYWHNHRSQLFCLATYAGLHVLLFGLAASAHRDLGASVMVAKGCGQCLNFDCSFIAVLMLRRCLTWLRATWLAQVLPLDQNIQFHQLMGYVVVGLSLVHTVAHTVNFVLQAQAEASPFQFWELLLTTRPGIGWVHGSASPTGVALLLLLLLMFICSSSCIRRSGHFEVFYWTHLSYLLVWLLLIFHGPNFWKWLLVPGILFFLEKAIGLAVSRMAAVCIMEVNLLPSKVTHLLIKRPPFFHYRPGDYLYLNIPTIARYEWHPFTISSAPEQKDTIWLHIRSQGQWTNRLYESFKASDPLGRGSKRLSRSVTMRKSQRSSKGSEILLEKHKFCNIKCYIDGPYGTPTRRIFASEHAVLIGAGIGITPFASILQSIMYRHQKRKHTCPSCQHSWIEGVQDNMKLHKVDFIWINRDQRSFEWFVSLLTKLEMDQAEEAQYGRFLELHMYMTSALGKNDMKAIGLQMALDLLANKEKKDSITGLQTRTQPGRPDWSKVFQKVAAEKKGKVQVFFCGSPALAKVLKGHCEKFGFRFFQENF
# [11] = A549 cell viability effects, profiling panel, calcein-AM fluorescence, 48 h, basal (AID 1162); conditions: higher = more signal; also: test concentration not given here
# [12] = adipocyte viability effects, profiling panel, cell-based, 3T3-L1 adipocytes, calcein-AM fluorescence, 48 h, basal (AID 1163); conditions: 3T3-L1 adipocytes viability, higher = more signal; also: test concentration not given here
# [13] = HepG2 cell viability effects, profiling panel, calcein-AM fluorescence, 48 h, basal (AID 1164); conditions: higher = more signal; also: test concentration not given here
# [14] = MM1S cell viability effects, profiling panel, calcein-AM fluorescence, 48 h, basal (AID 1165); conditions: higher = more signal;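 also: viability of MM1S multiple myeloma cells under basal unstimulated conditions; test concentration not given here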
# [15] = basal RPMI8226 viability, no added stimulus, profiling panel, cell-based, calcein-AM fluorescence, 48 h, PK04 Diversity Set (AID 1166); conditions: RPMI8226 myeloma viability, higher = more signal;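 also: cells grown under basal conditions without added stimulus; test concentration not given here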
# [16] = basal HepG2 mitochondrial membrane potential changes, profiling panel, cell-based, JC-1 fluorescence, 24 h, 100 nL compound (AID 1167); conditions: higher = more signal; also: test concentration not given here
# [17] = basal 3T3-L1 adipocyte mitochondrial potential changes, profiling panel, cell-based, JC-1 fluorescence, 3T3-L1 adipocytes, 24 h, 100 nL compound (AID 1168); conditions: JC-1 mitochondrial fluorescence, higher = more signal, called active from +8 up or from −8 down; also: test concentration not given here
# [18] = basal RPMI8226 mitochondrial membrane potential changes, profiling panel, cell-based, JC-1 fluorescence, 24 h, 100 nL compound (AID 1169); conditions: RPMI8226 myeloma, JC-1 mitochondrial potential fluorescence, higher = more signal; also: test concentration not given here
# [19] = basal MM1S mitochondrial membrane potential changes, profiling panel, cell-based, JC-1 fluorescence, 24 h, 100 nL compound (AID 1170); conditions: higher = more signal; also: test concentration not given here
# [20] = A549 lung cancer cell viability effects, profiling panel, resazurin fluorescence, 24 h, PK04 Diversity Set (AID 1171); conditions: higher = more signal, called active from +8 up or from −8 down; also: test concentration not given here
Structure (SMILES),z-score [1],composite z-score [2],z-score [3],z-score [4],z-score [5],z-score [6],z-score [7],z-score [8],z-score [9],z-score [10],z-score [11],z-score [12],z-score [13],z-score [14],z-score [15],z-score [16],z-score [17],z-score [18],z-score [19],z-score [20]
CC(C)c1ccc(NN2C(C(O)C3CCCCC3)C=CC3C(=O)N(c4ccccc4)C(=O)C32)cc1 (stereo not given),-0.78 (inactive),0.368,3.29 (inactive),1.71 (inactive),0.215 (inactive),1.37 (inactive),-0.996,-1.69 (inactive),-2.75 (inactive),-2.44,0.19,-1.19,1.41,-0.381,-0.886,-1.49,-0.176 (inactive),0.227,-1.36,-0.519 (inactive)
O=C(NCCN1CCOCC1)[C@@H]1c2ccccc2C(=O)N(CC23CC4CC(CC(C4)C2)C3)[C@H]1c1ccc(CO)cc1,0.0865 (inactive),0.409,2.89 (inactive),1.09 (inactive),1.29 (inactive),0.744 (inactive),-0.407,-0.0458 (inactive),-1.7 (inactive),-1.61,-0.0791,1.43,0.45,-0.846,-0.327,2.95,-0.634 (inactive),0.434,-0.388,1.8 (inactive)
COc1ccc([Si](C)(C)[C@@H]2[C@@H](CC(=O)N3Cc4ccccc4C[C@H]3CO)O[C@]3(C(=O)N(Cc4ccc(I)cc4)c4ccccc43)[C@H]2C)cc1,1.35 (inactive),0.0063,4.93 (inactive),1.98 (inactive),2.47 (inactive),1.21 (inactive),0.192,1.19 (inactive),1.15 (inactive),0.652,-0.806,0.62,-0.435,-1.98,-0.588,0.81,0.124 (inactive),-0.531,0.122,-0.663 (inactive)
COc1ccc([Si](C)(C)[C@@H]2[C@@H](CC(=O)N3CCC[C@H]3CO)O[C@]3(C(=O)N(Cc4cccc(N5C(=O)c6cccc7cccc5c67)c4)c4ccccc43)[C@H]2C)cc1,1.63 (inactive),0.19,3.97 (inactive),-0.263 (inactive),-0.16 (inactive),-1.24 (inactive),0.851,2.72 (inactive),1.31 (inactive),2.84,-1.07,1.29,-3.23,-2.44,-4.33,-0.907,0.522 (inactive),-1.05,-1.01,-1.53 (inactive)
